# In PubChem BioAssay AID1910 (Broad Institute, 2009):
# The campaign covered roughly 300,000 compounds. About 950 (0.32%) were called active.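 Rule for the calls: active = mean activation of at least 10% of the iron chelator positive control signal, with at least half of replicates also reaching 10%; inconclusive = mean and replicate majority disagree about reaching 10%; inactive = mean and most replicates under 10%.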 For the sample, actives were picked, then their nearest neighbours and some compounds at random.
# Assay: HIF pathway transcriptional activators, primary screen, cell-based, U2OS HRE-luciferase, luminescence (AID 1910)
# Settings: U2OS HRE-luciferase reporter, stronger effect = higher value, screened at 7.5 µM (by protocol), normalized: DMSO 0%, desferrioxamine 100%
row,SMILES,activation
1,CC(C)NC(=O)NC(=O)CSc1nnc(-c2ccccc2F)n1N,88% (active)
2,CC1CC(C)CN(CCCNC(=O)Cn2ncc3c([nH]c4ccccc43)c2=O)C1 (stereo not drawn),-0.555% (inactive)
3,CCN1CCN(C(=O)N(Cc2ccc(Cl)cc2)S(=O)(=O)c2ccc(C)cc2)CC1,1.75% (inactive)
4,COc1ccc(N2C(=O)CNC2=S)cc1,-0.317% (inactive)
5,COc1cc(OC)nc(S(C)(=O)=O)n1,0.158% (inactive)
6,COc1ccc(N2CC(C(=O)NCCN3C(=O)S/C(=C\c4cccnc4)C3=O)CC2=O)c(OC)c1 (stereo not drawn),0.0693% (inactive)
7,O=C(COc1coc(CN2CCN(c3ccccc3F)CC2)cc1=O)N1CCc2ccccc21,0.2% (inactive)
8,CC(=O)c1nn(-c2ccc(C)cc2)cc1C(=O)c1cccc(Br)c1,-0.49% (inactive)
9,N[C@@H](Cc1ccccc1)C(=O)N1CCOCC1,1.05% (inactive)
10,Cc1ccc2nc(SCC(=O)N3CCN(c4ccccc4)CC3)nc(=O)n2c1,-0.536% (inactive)
11,COc1ccc(C(CNC(=O)c2cccc(NS(=O)(=O)c3ccc(C)c(F)c3)c2)N2CCCC2)cc1 (stereo not drawn),-0.102% (inactive)
12,Cn1ccnc1-c1nnn(-c2ccc(F)cc2)n1,2.61% (inactive)
13,COc1ccc(CNC(=O)C2CCN(C(=O)c3ccccc3)CC2)cc1,-0.358% (inactive)
14,Cc1ccc(NC(=O)NC(=O)CSc2nnc(-c3ccc(OC(F)F)cc3)n2N)c(C)c1,2.08% (inactive)
15,Nc1ccc(C(=O)Nc2ccccc2N)cc1,23.2% (active)
16,COc1ccc2c(c1)CCNC2Cc1ccc(OC)c(O)c1 (stereo not drawn),0.872% (inactive)
17,Oc1ccc(/C=N/NC2=NCCCCC2)c(O)c1,1.31% (inactive)
18,COc1cc2c(cc1OC)/C(=C/C(=O)c1ccc(NC(C)=O)cc1)NCC2,-0.377% (inactive)
19,CCCCCN(C(=O)CCC(=O)OCC(=O)NC1CCC(C)CC1)c1c(N)n(CCCC)c(=O)[nH]c1=O (stereo not drawn),0.288% (inactive)
20,CN1CCN(c2ncc3c(n2)CC(c2ccccc2F)CC3=O)CC1 (stereo not drawn),-0.449% (inactive)
21,c1ccc(NCc2cccc3ccccc23)nc1,-34.2% (inactive)
22,O=C(COc1coc(CN2CCN(c3ccccc3)CC2)cc1=O)N1CCc2ccccc21,0.142% (inactive)
23,O=c1[nH]snc1-c1c(Cl)cccc1Cl,-0.133% (inactive)
24,Cc1nc2nc3c(cn2n1)C(=O)CC(c1ccccc1)C3 (stereo not drawn),842% (active)

row,SMILES,activation
1,CCOc1ccc(CCNC(=O)COC(=O)C2CCN(c3ccc(C(F)(F)F)cn3)CC2)cc1OCC,0.095% (inactive)
2,Cc1ccc(Nc2c3c(nc4ccccc24)CCC3)cc1,97.4% (active)
3,COc1cc(OC)c(OC)cc1CN1CCN(C(=O)c2cccc3ccccc23)CC1,-7.26% (inactive)
4,CC(C)N(Cc1ccccc1)C(=O)COC(=O)c1ccccc1SCC(=O)N1CCCC1,-0.658% (inactive)
5,C=CCNC(=O)/C=C/c1ccc(C(C)C)cc1,2.38% (inactive)
6,CCc1cccc(C)c1NC(=O)COC(=O)CC1CCCC1,-0.451% (inactive)
7,CCN1/C(=C\c2ccc3ccccc3[n+]2CC)Sc2cc(C)ccc21,16.3% (active)
8,COc1ccc(CCNC(=O)CSc2nnc3ccc(-c4ccncc4)nn23)cc1,-0.329% (inactive)
9,COc1ccc2c(c1)O/C(=C\c1ccccc1O)C2=O,3.88% (inactive)
10,COCCNC(=S)N(CCc1c(C)[nH]c2ccc(C)cc12)Cc1cccnc1,0.573% (inactive)
11,O=C(Cc1ccccc1)n1nc(-c2ccccc2)nc1NCc1ccco1,1.38% (inactive)
12,CCN(CC(=O)Nc1cc(Cl)ccc1C)C(=O)Cn1c(=O)cnc2ccccc21,-0.594% (inactive)
13,O=C(CSc1nnc2c(n1)[nH]c1ccccc12)NC1CCCCC1,0.503% (inactive)
14,Cc1c(C(=O)Nc2ccccn2)oc2ccc(Br)cc12,2.61% (inactive)
15,CCS(=O)(=O)c1ccc(-c2cccc(NC(=O)c3ccc(Br)o3)c2)nn1,-0.865% (inactive)
16,COc1ccc(NC(=O)CCCC(=O)c2ccccc2)cc1,0.37% (inactive)
17,Cc1nnc(N/N=C/C2CC=CCC2)[nH]c1=O (stereo not drawn),-0.414% (inactive)
18,O=C(NCCCn1ccnc1)c1cc(-c2ccccc2)on1,35.8% (active)
19,NC(=O)c1ccsc1NC(=O)COC(=O)Cc1n[nH]c(=O)c2ccccc12,0.145% (inactive)
20,Cc1ccc(OCC(=O)NC(C)c2ccccc2)c([N+](=O)[O-])n1 (stereo not drawn),-1.24% (inactive)
21,CCOc1ccc(NC(=O)c2ccc(NC(=O)CN3C(=O)C(=O)N(CC(C)C)C3=O)cc2)cc1,-0.207% (inactive)
22,CC(C)N(c1ccccc1)c1ncnc(NCCC(=O)O)c1[N+](=O)[O-],173% (active)
23,O=C(N[C@@H](Cc1ccccc1)C(=O)OCc1ccccc1)c1nc[nH]c1C(=O)NC1CCNCC1,1.06% (inactive)
24,Oc1ccc(Br)cc1/C=N/Nc1ccccn1,90.5% (active)

row,SMILES,activation
1,COc1ccc(N(CC(=O)Nc2cc(OC)ccc2OC)S(=O)(=O)c2c(C)noc2C)cc1,10.1% (active)
2,Cc1ccc2[nH]c3c(=O)n(CC(=O)NCCc4ccc(Cl)cc4)ncc3c2c1,0.0828% (inactive)
3,C/C(=N\NC(=O)Cc1ccc(Br)cc1)c1cccnc1,24.8% (active)
4,Cc1ccccc1OCC(=O)Nc1ccc2c(c1)ncn2C,1.83% (inactive)
5,Cc1nc2ccccc2nc1N/N=C/c1ccc(O)cc1O,15.9% (active)
6,Cc1ccc(S(=O)(=O)N2CCN(C(=O)c3ccccc3-c3nc4ccccc4s3)CC2)c(C)c1,-37.1% (inactive)
7,O=C(NC1CCCCC1)c1cc(C2CC2)on1,1.35% (inactive)
8,CN1CCN(c2ccc(S(=O)(=O)N3CCOCC3)cc2NC(=O)CCc2ccccc2)CC1,0.124% (inactive)
9,CCOC(=O)C1CCN(C(=O)COC(=O)C2CCN(S(=O)(=O)c3ccc4c(c3)OCCO4)CC2)CC1,0.496% (inactive)
10,C=CCOc1ccc(/C=C/C(=O)OCC(=O)NC(C)c2ccc(F)cc2)cc1 (stereo not drawn),-1.98% (inactive)
11,Cc1cc(N2CCN(c3ccccc3)CC2)nc(N2CCOCC2)n1,-0.818% (inactive)
12,COc1ccc(NC(=O)CN(C)C(=O)c2n[nH]c3ccccc23)cc1,2.08% (inactive)
13,Cc1nn(C)cc1C(=O)c1ccccc1,0.273% (inactive)
14,O=C(Nc1ncccc1O)c1ccc(S(=O)(=O)N2CCCC2)cc1,4.15% (inactive)
15,COc1ccccc1NC(=O)Nc1nc(CC(=O)Nc2ccccc2F)cs1,-0.165% (inactive)
16,O=C(N/N=C/c1ccccc1O)/C(=C/c1ccccc1)CCO,31.1% (active)
17,Cc1cccc(OCCC(=O)Nc2cc(S(=O)(=O)N3CCCCC3)ccc2N2CCOCC2)c1,-0.617% (inactive)
18,O=C(NCCCN1CCOCC1)c1cc(-c2cccc(O)c2)on1,-0.131% (inactive)
19,O=C(CCCCO)c1ccc(O)c(Cl)c1,-0.731% (inactive)
20,COc1ccc(S(=O)(=O)NCC(c2ccc(C)cc2)N2CCN(C)CC2)cc1OC (stereo not drawn),-0.0703% (inactive)
21,Cc1ccccc1N1CCN(Cc2nc(Cc3ccccc3F)no2)CC1,0.117% (inactive)
22,O=C(COc1coc(CN2CCN(c3ccccc3)CC2)cc1=O)Nc1ccccc1F,0.427% (inactive)
23,COc1ccc(C(=O)N2CCC(C(=O)Nc3ccc(C)cc3)CC2)cc1,0.165% (inactive)
24,COc1ccc(NC(=O)NCCN2CCN(c3ccc(C)cc3)CC2)c(Cl)c1,2.29% (inactive)

row,SMILES,activation
1,CCN(CC)c1ccc(/C=N/NC(=O)c2cnccn2)c(O)c1,95.3% (active)
2,Oc1ccc(/C=N/Nc2ccc(C(F)(F)F)cn2)cc1O,2.36% (inactive)
3,Cc1cc(Oc2ccccc2)nc(N2CCOCC2)n1,686% (active)
4,CC(=O)Nc1ccc(S(=O)(=O)N2CCC(NC(=O)c3ccccc3)CC2)cc1,-33.2% (inactive)
5,c1ccc(-c2nc(NCc3ccco3)c3ccccc3n2)cc1,0.461% (inactive)
6,CN1CCCC(OC(=O)COc2ccc(Br)cc2)C1 (stereo not drawn),-0.189% (inactive)
7,O=C(Nc1ccc(F)c([N+](=O)[O-])c1)C1CCCO1 (stereo not drawn),-0.403% (inactive)
8,O=C1NC(c2ccccc2)Oc2ccccc21 (stereo not drawn),-0.318% (inactive)
9,Cc1c(Cl)c([N+](=O)[O-])nn1CCCC(=O)Nc1cc(Cl)ccc1Cl,-0.466% (inactive)
10,CC(=O)Nc1ccccc1NC(=O)c1cc(C)cc(C)c1,-0.124% (inactive)
11,CC(OC(=O)CCCc1c[nH]c2ccccc12)C(=O)Nc1ccc(S(N)(=O)=O)cc1 (stereo not drawn),0.134% (inactive)
12,Cc1ccc(SCC(=O)Nc2nncs2)cc1,-0.275% (inactive)
13,C/C=C/c1ccc(OCC(=O)OCC(=O)Nc2c(C)nn(-c3ccccc3)c2C)c(OC)c1,0.205% (inactive)
14,Oc1ccc(N=Nc2nccs2)c(O)c1,-0.857% (inactive)
15,CCCNC(=S)N1CCCC(c2nc3ccccc3[nH]2)C1 (stereo not drawn),99.5% (active)
16,Cc1ccc(NC(=O)COc2coc(CN3CCc4ccccc4C3)cc2=O)cc1Cl,-0.873% (inactive)
17,Cc1nc(-c2ccc(F)cc2)c(CC(=O)Nc2cc(S(=O)(=O)N3CCCCC3)ccc2C)s1,-0.206% (inactive)
18,CCOc1ccc(N(CC(=O)OC)S(=O)(=O)c2c(C)noc2C)cc1,-0.196% (inactive)
19,O=C(N/N=C/c1ccccc1O)C1CCCC1,0.236% (inactive)
20,CCCn1nc(C(=O)NNC(=O)CCOc2ccccc2OCC)c2ccccc2c1=O,0.594% (inactive)
21,O=C(NCc1ccc2c(c1)OCO2)c1c(O)nc2sccn2c1=O,-0.288% (inactive)
